Sampled rows, rich in hits. Any-hit rate of the full collection: about 3.9%.
ALR H2O2 inh – inhibitors of human sulfhydryl oxidase ALR. P55789. hit rate 3.8% among 290,000. inhibition, % (test concentration not listed). purified ALR, DTT oxidation, H2O2 HRP-luminol luminescence;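 active = mean replicate inhibition above about 79%, with every replicate also reaching it, limit read from the data; inconclusive = only one of the two criteria met; inactive = mean below limit and not every replicate reaching it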
NTR1 agonist – NTR1 (human) agonism. P30989. hit rate 0.17% among 330,000. NTR1-U2OS beta-arrestin-GFP spot imaging, agonist mode. activation, % at 20 µM. AID 493036;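 active = activation at or above 40% of the spot to cytoplasm intensity ratio, with at least 20 cells analyzed; inconclusive = wells under 20 cells, flagged as cytotoxic or low count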;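 note: 0% = DMSO without peptide and 100% = 100 nM NTR1 peptide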
Target sequence (P30989 whole entry, looked up): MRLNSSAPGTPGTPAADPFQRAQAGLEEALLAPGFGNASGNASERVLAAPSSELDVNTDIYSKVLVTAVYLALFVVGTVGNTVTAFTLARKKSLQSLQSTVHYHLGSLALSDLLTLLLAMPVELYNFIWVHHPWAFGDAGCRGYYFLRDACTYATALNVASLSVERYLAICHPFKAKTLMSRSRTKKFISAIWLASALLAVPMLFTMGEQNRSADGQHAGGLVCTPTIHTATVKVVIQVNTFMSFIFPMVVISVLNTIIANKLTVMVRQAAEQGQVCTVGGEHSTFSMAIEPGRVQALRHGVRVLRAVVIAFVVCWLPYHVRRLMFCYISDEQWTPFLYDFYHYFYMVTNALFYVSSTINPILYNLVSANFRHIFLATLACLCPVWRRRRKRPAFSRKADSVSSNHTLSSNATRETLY
H9c2 protect – myocardial damage modulation in H9c2 cells; hit rate 0.63% among 360,000; H9c2 cardiomyocytes, H2O2 injury protection, ATPLite, 2 h; protection from H2O2 cell death, % at 20 µM;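 active = compounds giving at least 50% protection of heart cells from peroxide-induced death in the single-dose screen, raw or plate-pattern-corrected value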;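 note: 0% = DMSO wells with peroxide and 100% = DMSO wells without peroxide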
UBC9 SUMO inh – blocks human SUMOylation mediated by UBC9 | P63279 | HTRF SUMOylation assay, SAE1/SAE2 + UBC9, in vitro | inhibition, % at 35 µM | hit rate 0.36% among 290,000 | AID 2006; in the data active = inhibition above about 50%, passing the limit was not always enough; inconclusive = no clear call, values can overlap the other calls
Target sequence (P63279 whole entry, looked up): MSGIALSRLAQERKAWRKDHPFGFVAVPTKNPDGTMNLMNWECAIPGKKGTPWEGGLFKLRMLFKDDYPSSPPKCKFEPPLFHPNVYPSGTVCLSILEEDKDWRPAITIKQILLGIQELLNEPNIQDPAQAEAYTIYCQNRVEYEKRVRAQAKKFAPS
* = called active by the depositor.

`CN(C)S(=O)(=O)c1cccc(-c2cn3ccccc3n2)c1` gave ALR H2O2 inh 99*, NTR1 agonist -1, H9c2 protect 2 and UBC9 SUMO inh -4.
For C/C(=N\Nc1ccccn1)c1ccc(N2CCOCC2)cc1 the results were ALR H2O2 inh 98*, NTR1 agonist 4, H9c2 protect -6 and UBC9 SUMO inh 24.
Screening O=C1C[C@@H](c2ccccc2)Oc2cc(O)cc(O)c21 returned ALR H2O2 inh 7, NTR1 agonist 2 and H9c2 protect 0.
O=C(OCc1nnc(-c2ccccc2)o1)c1ccc([N+](=O)[O-])s1 was read as ALR H2O2 inh -27, NTR1 agonist 2 and H9c2 protect 52*.
CSCCC(NS(=O)(=O)/C=C/c1ccccc1)C(=O)NCCc1ccc(S(N)(=O)=O)cc1 (stereo not given) was read as ALR H2O2 inh 1, NTR1 agonist 1, H9c2 protect 1 and UBC9 SUMO inh 5.
Screening CCn1c(SCC(=O)NCc2ccc3c(c2)OCO3)nc2c(c1=O)SCC2 returned ALR H2O2 inh -4, NTR1 agonist 0, H9c2 protect 12 and UBC9 SUMO inh 8.
For CC[n+]1c(-c2ccc(C)cc2)csc1Nc1c(C)n(C)n(-c2ccccc2)c1=O the results were NTR1 agonist -1, H9c2 protect 0 and UBC9 SUMO inh -2.
`O=C(CSC1=NCCS1)Nc1nc2ccccc2s1` gave ALR H2O2 inh 90*, NTR1 agonist 2, H9c2 protect -3 and UBC9 SUMO inh 6.
CCOc1cccc(CN(CC)CC2CCCN(CCc3cccc(OC)c3)C2)c1O (stereo not given) was read as ALR H2O2 inh 63, NTR1 agonist 0, H9c2 protect -4 and UBC9 SUMO inh 13.
COC(=O)NCC(c1cccnc1)N1CCN(c2ccccc2F)CC1 (stereo not given) was read as ALR H2O2 inh -1, NTR1 agonist 0, H9c2 protect 5 and UBC9 SUMO inh -19.
For Nc1nc(SCc2ccccc2Cl)nc2nc3c(cc12)CCCC3 the results were ALR H2O2 inh -2, NTR1 agonist 10, H9c2 protect -9 and UBC9 SUMO inh -6.
For COc1cc(/C=C2/SC(=S)N(Cc3ccccc3)C2=O)ccc1O the results were ALR H2O2 inh -2, NTR1 agonist -2, H9c2 protect -10 and UBC9 SUMO inh -4.
Screening CC1CN(C(=O)c2ccccc2Nc2ccc(SC(F)F)cc2)CC(C)O1 (stereo not given) returned ALR H2O2 inh 99*, NTR1 agonist -1, H9c2 protect 0 and UBC9 SUMO inh 4.
Screening COc1ccc(Nc2nc(N)c3ccccc3n2)c(OC)c1 returned ALR H2O2 inh 84*, NTR1 agonist 1, H9c2 protect -12 and UBC9 SUMO inh -1.
C[C@H](CO)N1C[C@H](C)[C@@H](CN(C)S(=O)(=O)c2cccs2)Oc2ccc(NC(=O)Nc3ccccc3)cc2C1=O was read as NTR1 agonist 0 and H9c2 protect 68*.
`COc1cc(/C=N/NC(=O)c2ccncc2)ccc1OCC(=O)Nc1ccccc1` gave ALR H2O2 inh -3, NTR1 agonist 2, H9c2 protect 25 and UBC9 SUMO inh 11.
Screening CCOc1ccc(N(CC(=O)N2CCOCC2)S(=O)(=O)c2ccc(Cl)cc2)cc1 returned ALR H2O2 inh -1, NTR1 agonist 0, H9c2 protect 9 and UBC9 SUMO inh -17.
Screening O=C(O)CC1Sc2nc3ccccc3n2C1=O (stereo not given) returned ALR H2O2 inh -2, NTR1 agonist 0, H9c2 protect 4 and UBC9 SUMO inh 3.
Cc1cc(NS(=O)(=O)c2ccc(Nc3nc(-c4sc(N)nc4C)cs3)cc2)no1 was read as ALR H2O2 inh 99*, NTR1 agonist 0, H9c2 protect 3 and UBC9 SUMO inh 22.
Screening CN(C)c1ccc2c3c(ccc(N(C)C)c13)C(=O)OC2 returned ALR H2O2 inh 80*, NTR1 agonist 0, H9c2 protect 46 and UBC9 SUMO inh -1.
`Cc1csc(SCC(=O)Nc2ccc3[nH]c(=O)[nH]c3c2)n1` gave ALR H2O2 inh -15, NTR1 agonist 0 and H9c2 protect 3.
Screening Cc1ccc(NC(=O)CSc2nc(NS(=O)(=O)c3ccccc3)cc(=O)[nH]2)cc1 returned ALR H2O2 inh 98*, NTR1 agonist -1, H9c2 protect -4 and UBC9 SUMO inh 45.
Cc1ccc(NC(=O)CSc2nc(N)cc(=O)[nH]2)cc1Cl was read as ALR H2O2 inh 95*, NTR1 agonist 0, H9c2 protect -4 and UBC9 SUMO inh 12.
Screening COc1cc(/C=C2\SC(=S)N(NC(=O)c3ccc(O)c(OC)c3)C2=O)ccc1O returned NTR1 agonist 0, H9c2 protect -7 and UBC9 SUMO inh 11.
`O=C(Nc1nc(-c2ccccc2)cs1)c1ccccc1NS(=O)(=O)c1ccc(F)cc1` gave ALR H2O2 inh 96*, NTR1 agonist 1 and H9c2 protect -18.
Screening CC(CNS(=O)(=O)c1ccccc1)(c1ccccc1)N1CCOCC1 (stereo not given) returned ALR H2O2 inh -3, NTR1 agonist 0, H9c2 protect -3 and UBC9 SUMO inh 2.
COc1ccc(NC2CCCN(C(=O)CCOc3ccccc3)C2)cc1 (stereo not given) was read as ALR H2O2 inh 99*, NTR1 agonist 0, H9c2 protect -1 and UBC9 SUMO inh 0.
Screening Cc1ccn2c(=O)nc(SCC(=O)c3ccc(Cl)cc3)nc2c1 returned ALR H2O2 inh 93*, NTR1 agonist 5 and H9c2 protect 4.
`C/C(CC(=O)Nc1ccccn1)=N\NC(=O)Cc1cccc2ccccc12` gave ALR H2O2 inh 3, NTR1 agonist 0, H9c2 protect -3 and UBC9 SUMO inh 4.
For Cc1oc(-c2ccc(Cl)cc2)nc1CS(=O)CC(=O)NCCN1CCCC1 (stereo not given) the results were ALR H2O2 inh 99*, NTR1 agonist 3, H9c2 protect 19 and UBC9 SUMO inh 20.
For CC12CCC(C(=O)NNC(=O)c3ccccc3)(OC1=O)C2(C)C (stereo not given) the results were ALR H2O2 inh -2, NTR1 agonist 1, H9c2 protect -3 and UBC9 SUMO inh 6.
For COc1cc(Nc2nc(-c3ccccc3)c3cc(C)ccc3n2)cc(OC)c1OC the results were NTR1 agonist 10, H9c2 protect 4 and UBC9 SUMO inh -13.
Screening CCC(C)(C)c1ccc(Oc2cccc(C(=O)O)c2)cc1 returned ALR H2O2 inh 39, NTR1 agonist 0, H9c2 protect 2 and UBC9 SUMO inh 20.
For O=C(Nc1nc2ccc(S(=O)(=O)N3CCCC3)cc2s1)c1cccs1 the results were NTR1 agonist -2, H9c2 protect -2 and UBC9 SUMO inh -7.
For N#C/C(=C/c1ccc(O)c(O)c1)C(=O)NCc1ccc(Cl)cc1 the results were ALR H2O2 inh 22, NTR1 agonist 6, H9c2 protect 65* and UBC9 SUMO inh -13.
`N=C1/C(=C\c2ccc(SCc3ccccc3)o2)C(=O)N=C2SC(CC(=O)N3CCOCC3)=NN12` gave ALR H2O2 inh 98*, NTR1 agonist -1, H9c2 protect -6 and UBC9 SUMO inh 11.
Oc1ccc(N2CCN(C(c3cccs3)c3nnnn3CCc3ccccc3)CC2)cc1 (stereo not given) was read as ALR H2O2 inh 96*, NTR1 agonist 3, H9c2 protect 16 and UBC9 SUMO inh 1.
For CC(=O)c1nn(-c2cccc(Br)c2)cc1C(=O)c1ccc(C)cc1 the results were ALR H2O2 inh 1, NTR1 agonist 0, H9c2 protect -11 and UBC9 SUMO inh -2.
Cc1nn2c(=O)cc(CSCC(=O)Nc3ccccc3F)nc2s1 was read as ALR H2O2 inh -8, NTR1 agonist 1, H9c2 protect 4 and UBC9 SUMO inh -8.

Compound activity deposited in PubChem BioAssay by several laboratories.
